D1 antag: Antagonist of Human D 1 Dopamine Receptor: qHTS; HEK293 TREx D1 cells, calcium flux, dopamine EC80; hits give low values; activity change, negative = inhibition, % at 10 µM; AID 504652, 2011; D(1A) dopamine receptor (Homo sapiens), P21728; 360,000 compounds, 3.2% hits; in the data active = activity change below about -30%; note: % is set by controls: 0 for no effect and ±100 for the full control effect
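Tetracycline-induced HEK293 T-REx cells with force-coupled D1 receptor were loaded with a no-wash calcium dye. Compound was added after a 10 s baseline and read kinetically for 180 s; EC80 dopamine was then added and calcium flux followed another 180 s.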
D1 ag: Allosteric Agonists of the Human D1 Dopamine Receptor: qHTS | D(1A) dopamine receptor (Homo sapiens), P21728 | HEK293 T-REx D1 cells, calcium flux, agonist mode | activation, % at 2 µM | 360,000 compounds, 1% hits; in the data active = activation above about 30%; note: 0% is about no effect
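Agonism was scored from calcium flux recorded over 180 s (1 read/s) after pintool compound addition, following a 10-cycle baseline. Cells were inducible force-coupled HEK293 TREx D1, plated overnight at 30 C and loaded with no-wash calcium dye.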
D3 ag: qHTS of D3 Dopamine Receptor Agonist: qHTS; D3R DiscoveRx beta-arrestin cells, luminescence, 90 min; 410,000 compounds, 0.58% hits; max activation, %; AID 652048, 2013; in the data active = max activation above about 30%; note: 0% is about no effect
Target sequence (P35462 whole entry, looked up): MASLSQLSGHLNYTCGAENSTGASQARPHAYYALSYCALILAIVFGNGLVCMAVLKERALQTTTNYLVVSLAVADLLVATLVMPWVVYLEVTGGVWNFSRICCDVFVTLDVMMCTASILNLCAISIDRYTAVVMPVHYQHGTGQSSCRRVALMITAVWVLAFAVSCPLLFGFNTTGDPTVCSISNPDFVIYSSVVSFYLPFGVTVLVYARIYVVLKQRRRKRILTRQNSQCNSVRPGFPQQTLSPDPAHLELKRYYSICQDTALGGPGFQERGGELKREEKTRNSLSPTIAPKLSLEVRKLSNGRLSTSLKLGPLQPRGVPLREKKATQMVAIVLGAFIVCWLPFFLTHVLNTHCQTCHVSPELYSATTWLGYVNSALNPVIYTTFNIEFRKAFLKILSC
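Cells at 1500/well, incubated overnight, then treated with pinned compounds (dopamine as control) for 90 min at 37 degrees C. DiscoveRx reagent added for 30 - 60 minutes at room temperature; luminescence read.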
DRD3 antagonist: qHTS of D3 Dopamine Receptor Antagonist: qHTS. D(3) dopamine receptor (Homo sapiens), P35462. AID 652054, 2013. max response, negative = inhibition, %. 360,000 compounds, 2.5% hits. D3R cells, DiscoveRx beta-arrestin luminescence, antagonist mode; hits give low values; in the data active = max response below about -50%; note: % is set by controls: 0 for no effect and ±100 for the full control effect
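Cells expressing the human receptor were seeded at 1500 cells/well, incubated overnight at 37 degrees C in 5% CO2, then exposed to library compounds with dopamine controls for 90 minutes at 37 degrees C before luminescent detection.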
D1 potentiator: Potentiators of Human D1 Dopamine Receptor: qHTS; D(1A) dopamine receptor (Homo sapiens), P21728; HEK293 TREx D1 cells, calcium flux, dopamine EC20 potentiation; potentiation, % at 10 µM; 360,000 compounds, 0.036% hits; AID 504651, 2011; in the data active = potentiation above about 30%; note: 0% is about no effect
An asterisk follows results filed as active; . = no result shown; ! = not confirmed by another sample. Only some compounds are listed: those with a hit (about 6% of all), similar ones and a draw of the others.

SMILES	D1 antag	D1 ag	D3 ag	DRD3 antagonist	D1 potentiator
Fc1cccc(CN2CCc3nc(Nc4ccc5c(c4)OCCO5)ncc3C2)c1F	28	1	0	.	2
COC(=O)CCCC(=O)N1CCCC(C(=O)c2ccc(-c3ccccc3)cc2)C1 (stereo not drawn)	-30*	4	1	-10	-9
CCOC(=O)Cc1c(C(=O)OCC)nnc2c(-c3ccccc3)c(C)nn12	-1	1	0	.	3
Cc1cc(C(F)F)n2ncc(C(=O)NCc3ccccc3C(F)(F)F)c2n1	15	6	5	-7	9
Cc1ccc(C)c(Cn2c(=O)n(CCCC(=O)NCc3ccc4c(c3)OCO4)c(=O)c3sccc32)c1	-2	2	-11	.	-1
CC(C(=O)NCC1CCCO1)n1cccc1C(=O)c1ccccc1 (stereo not drawn)	-31*	1	1	24	-2
COc1ccc(N(C)C(=O)Cn2cc(S(=O)(=O)N3CCN(c4ccccc4F)CC3)c3ccccc3c2=O)c(OC)c1	-12	7	-11	.	-4
Cc1ccc(N(CC(=O)Nc2ccc(Br)c(C)c2)S(=O)(=O)c2cccs2)cc1	-52*	3	-2	.	-3
Cc1ccc(C(=O)CSC2=C(C#N)C(c3ccco3)CC(=O)N2)c(C)c1 (stereo not drawn)	-58*	63*	-16	4	-6
Cc1nn(-c2ccccc2)c2sc(C(=O)NC3CCCCC3)cc12	-52*	2	-10	2	-3
O=C(Cn1ncc(Cl)c(Cl)c1=O)NC(=O)NC1CCCCC1	.	.	-13	-68*	.
Cc1cccc(N2CCN(S(=O)(=O)c3ccc4c(c3)NC(=O)C(C)S4)CC2)c1C (stereo not drawn)	16	5	29	7	1
COc1ccc(NC(=O)C(NC(=O)/C=C\c2ccc3c(c2)OCO3)c2ccc(C)cc2)cc1 (stereo not drawn)	-6	2	-20	.	1
COc1cccc(N2CCN(C(=O)c3cccc(-n4c(C)nc5cccnc54)c3)CC2)c1	-11	1	18	.	-1
NNC(=O)C(C(=O)OCc1ccccc1)c1ccccc1 (stereo not drawn)	0	2	.	.	-1
CC(=O)Nc1ccc(-c2ccnc3c2CC(C)(C(=O)NCCc2ccccc2)O3)cc1 (stereo not drawn)	.	.	-21	-115*	.
O=C(c1ccc(Cl)cc1)c1ccc(CN2C(=O)c3ccccc3C2=O)o1	7	5	-5	-64*	5
COC(=O)c1ccc(NC2CC(=O)N(c3ccccc3C)C2=O)cc1 (stereo not drawn)	-33*	5	-21	-24	-6
CCN(CC(=O)NCc1cccs1)C(=O)/C=C/c1cc(OC)ccc1OC	-67*	-1	-4	-12	-15
Cc1ccc(S(=O)(=O)N2CCC(C(=O)NCc3ccccc3CN3CCCC3)CC2)cc1C	-35*	7	-12	-21	-13
Cc1ccc(-c2nnc(Nc3ccc(Cl)cc3)c3ccccc23)cc1S(=O)(=O)N1CCOCC1	1	-3	10	.	-1
CCCCNS(=O)(=O)CCNCc1ccc(OC)cc1	.	.	-50	-3	.
Cc1nc2c(Cl)cccc2c2c1CC(CBr)O2 (stereo not drawn)	-31*	1	2	37	-2
CCCNC(=O)C1CC(=O)N(c2ccc(OCc3ccc(Cl)cc3)cc2)C1 (stereo not drawn)	-7	12	8	2	1
CCCCC(CC)Cn1c(Oc2ccccc2)nc2c1c(=O)n(C)c(=O)n2C (stereo not drawn)	14	4	6	.	8
SMILES	D1 antag	D1 ag	D3 ag	DRD3 antagonist	D1 potentiator
COc1ccc(CNc2nc(-c3ccccc3)nn2C(=O)c2ccc([N+](=O)[O-])cc2)cc1	5	0	2	-5	-1
O=C(C1=C(O)C(=O)N(CC2CCCO2)C1c1cccnc1)c1ccco1 (stereo not drawn)	-30*	0	1	-25	-2
COc1cccc(-c2ccc3c(N)c(C(=O)c4ccc(F)cc4)sc3n2)c1	-10	150*	-2	.	-4
CC12CN3CC(c4ccccc4)(CN(C1)C3c1ccc(Cl)cc1)C2=O (stereo not drawn)	2	0	4	.	0
CCOC(=O)N1CCC(Nc2c(Nc3ccc(C)c(C)c3)c(=O)c2=O)CC1	-18	2	-68	-71*	-4
O=[N+]([O-])c1ccc(N=Nc2ncc[nH]2)cc1	-3	1	-15	-111*	2
COc1ccc(Nc2nc3ccc(Cl)cc3n3nnnc23)cc1OC	-15	1	8	.	-2
CCc1c(C)sc2c1CCN(Cc1cccc(OC)c1)C2c1ccccc1 (stereo not drawn)	1	0	7	.	0
CCOc1ccccc1-c1noc(CSc2nnc(-c3ccncc3)n2-c2ccc(F)cc2)n1	-24	0	2	.	-1
COc1cc(SC)ccc1C(=O)Nc1cccc(S(=O)(=O)NC2=NCCCCC2)c1	-38*	11	-1	20	-6
O=C(Cn1nc(C(F)F)cc1C(F)F)N/N=C/c1ccc2c(c1)OCO2	.	.	4	13	.
COc1ccc(Br)cc1CN1CCCC(C(=O)N2CCCCC2)C1 (stereo not drawn)	-26	1	-9	-89*	-7
COC(=O)c1[nH]c2cc(OC)ccc2c1NC(=O)CCN1CCN(c2ccccc2)CC1	.	1	-3	-76*	-5
Cc1ccc(C(=O)Nc2ccc3oc(-c4ccc(C(C)(C)C)cc4)nc3c2)cc1	2	29	-10	.	1
COCCNc1c2c(c(C#N)c3nc4ccccc4n13)CCCC2	6	0	5	7	-2
COC(=O)Cn1c(CN2CCC(Cc3ccccc3)CC2)nc2c1c(=O)n(C)c(=O)n2C	-36*	17	-2	11	-7
CCc1ccc(C(=O)c2cn(CC(=O)Nc3ccc(OC)c(OC)c3)c3ccc(C)cc3c2=O)cc1	-2	5	-6	.	0
Cc1ccc(/C=C/C(=O)NC2CCCCCCC2)o1	0	0	-18	-61*	0
O=C(Cn1cc(COc2ccc(Br)cc2[N+](=O)[O-])nn1)c1ccc(O)cc1	.	.	-14	-59*	.
OCCN1CCN(CC(O)COCC2COc3ccccc3O2)CC1 (stereo not drawn)	9	-2	2	-17	-4
COc1cccc(CNC(=O)c2sc3nc(C)cc(C)c3c2-n2cccc2)c1OC	12	1	-6	.	1
COc1cccc(NC(=O)CN(C)C(=O)CNC(=O)c2ccc3ccccc3c2)c1	-1	0	1	6	0
Fc1ccc(CN2CCSCC2)cc1Br	17	1	-35	-61*	2
CC(C)NC(=O)c1ccc(Cn2c(=O)c3cccn3c3cccnc32)cc1	5	1	15	.	-2
OC1(c2ccccc2)CC(c2ccccc2)c2ccccc2O1 (stereo not drawn)	.	.	73*	5	.
